Out of some 1,300 compounds screened, about 1,000 (77%) were called active. About 7% were inconclusive and are not listed. The call rests on the fitted dose curve; in most records, active means well fitted inhibition curve with a large enough effect; inconclusive means small, poorly fitted or top-dose-only effect; inactive means no such curve, though single readings can be large or run the other way. The set was probably picked from earlier hits. The list shows a part of the results.
Potency means the concentration at half of the fitted maximal effect.

The experiment in a line: qHTS of small molecules that selectively kill Giardia lamblia: Hit Validation.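 Further: viability measured as ATP content by luminescence so killing lowers signal; trophozoites exposed to compounds for 48 h anaerobically at 37 °C; nearly all actives have a fitted effect of over 65% in size.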 The note with it: Giardia lamblia trophozoite viability, dose-response; series mostly up to 38.3 µM. The method, boiled down: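 Each well holds 100 Giardia trophozoites and compound. After two days (48 hrs) at 37 deg C in anaerobic conditions, ATP is quantified by luminescence.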
(In general: Quantitative high-throughput screening tests each substance at several concentrations.)
On to `CCOC(=O)c1c(NC(=O)CS(=O)(=O)c2cn(CC)c3ccccc23)sc2c1CCCCC2`, for which the Potency result was “inactive”.
Turning to `COc1ccc(-n2nc([N+](=O)[O-])c(=NCCc3cccc(C)c3)n2O)cc1`, the Potency was 1300 nM (active).
The value for `O=[N+]([O-])c1ccc(NCc2ccccc2N2CCC(CO)CC2)nc1` was 1450 nM (active); that for `Cc1ccc(C(C(=O)NCc2ccco2)N(C(=O)CNC(=O)c2cccs2)c2c(C)cccc2C)cc1` (stereo unspecified) was 818 nM (active).
On to `CC(C)(C)c1ccc2c(c1)OC(C(=O)N/N=C/c1ccc([N+](=O)[O-])o1)CO2` (stereo unspecified), for which the Potency is 818 nM (active).
The value for `COc1ccc(CNC(=O)CN2C(=O)COc3ccc(S(=O)(=O)N4CCCCC4)cc32)cc1` was “inactive”; that for `O=c1c(-c2ccc(F)cc2)coc2cc(O)ccc12` was 918 nM (active).
Regarding `CC(C)Cn1c(=S)[nH]c2cc(C(=O)NCc3ccccc3F)ccc2c1=O`, the Potency result is “inactive”.
To `O=C(Nc1nnc(SCC(=O)N2CCOCC2)s1)c1ccccc1` belongs 5160 nM (active); to `NC(=O)C1CCN(c2cc(Cl)ccc2[N+](=O)[O-])CC1`, 8180 nM (active); to `COc1ccc(-c2cn3ccsc3n2)cc1`, 9180 nM (active).
Take `COc1ccc(NC(=O)c2ccco2)c(NC(=O)c2ccc([N+](=O)[O-])cc2)c1`: the Potency is 4100 nM (active).
For the compound `O=C(Nc1ccc(N2CCOCC2)c(Cl)c1)c1ccc([N+](=O)[O-])o1`, the Potency was 729 nM (active).
The value for `COC(=O)[C@@]12CCCCN1[C@H](c1ccc(-c3ccc(C(C)=O)cc3)cc1)[C@@H]1C(=O)N(C)C(=O)[C@@H]12` was “inactive”; that for `Cc1cc(C)n(S(=O)(=O)c2ccccc2[N+](=O)[O-])n1` was 1830 nM (active).
To `CCN1C(=O)[C@H]2[C@H]3CN=C(SCc4ccccc4)N3[C@@](Cc3ccccc3)(C(=O)OC)[C@H]2C1=O` belongs “inactive”; to `O=C(Nc1cccnc1)c1ccc([N+](=O)[O-])s1`, 2050 nM (active).
For the compound `COc1cc2c(cc1OC)CN(C(=O)c1ccc([N+](=O)[O-])o1)CC2`, the Potency is 2050 nM (active).
`O=C(Oc1cccc2c(O)cccc12)c1ccccc1Cl`: the Potency entry is “inactive”.
Regarding `O=[N+]([O-])c1ccc(Oc2cccc(Br)c2)c2ccncc12`, the Potency was 2050 nM (active).
On to `O=C(Nc1cccc(NC(=O)c2ccccc2Cl)c1)c1ccc([N+](=O)[O-])o1`, for which the Potency is 410 nM (active).
`Cc1ccc(OCC(=O)Nc2nc(C)c(Cl)cc2Cl)c([N+](=O)[O-])n1`: the Potency was 5790 nM (active).
To `COc1cc(C2Nc3ccccc3C(=O)N2c2ccc3c(c2)OCCO3)ccc1OCC(C)C` (stereo unspecified) belongs 3260 nM (active); to `CN(C)c1ccc(N=Nc2ccccc2C(=O)OCC(=O)N2CCCC2)cc1`, 1450 nM (active); to `O=C(Nc1cccnc1)c1ccc([N+](=O)[O-])o1`, 1300 nM (active).
`CC(=O)c1ccc(NC(=O)CSc2ccsc2[N+](=O)[O-])cc1`: the Potency was 918 nM (active).
Regarding `Cc1ccc(-n2nnnc2CNC(=O)c2ccc([N+](=O)[O-])o2)cc1C`, the Potency is 918 nM (active).
For the compound `COc1ccccc1NCCC(=O)OCC(=O)NC1CCCCCC1`, the Potency entry was “inactive”.
To `CN(CCc1ccccc1)C(=O)c1cccc(NC(=O)Cc2cccc(NC(=O)C3CCN(C(=O)C4CCCC4)CC3)c2)c1` belongs “inactive”; to `CS(=O)(=O)N1CCN(c2ccc([N+](=O)[O-])c3cccnc23)CC1`, 1030 nM (active); to `Cc1ccc(NC(=S)N/N=C/c2ccc([N+](=O)[O-])s2)cc1`, 2310 nM (active).
Regarding `O=C(N/N=C/c1ccc([N+](=O)[O-])o1)c1cc2ccccc2o1`, the Potency is 516 nM (active).
As to `O=[N+]([O-])c1cncn1CCN1CCOCC1`, the Potency was 326 nM (active).
As to `Cc1ccc(C(CC(=O)O)NC(=O)c2ccc(S(=O)(=O)N3CC(C)OC(C)C3)cc2)cc1` (stereo unspecified), the Potency entry is “inactive”.
As to `COc1ccc2nc3cc(Cl)ccc3c(Nc3ccc(O)c(CN4CCN(C)CC4)c3)c2c1`, the Potency is 10300 nM (active).
The value for `Cc1cc2[nH]c3c(c[n+](C)c4ccccc34)c2cc1C` was 1160 nM (active); that for `CN(C(=O)c1ccc(F)c(S(=O)(=O)N2CCOCC2)c1)C1CCCCC1` was “inactive”; that for `Cc1ccccc1/C=N/Nc1ccnc2cc(Cl)ccc12` was 326 nM (active).
As for `Cc1cccc(NC(=O)c2ccc([N+](=O)[O-])s2)n1`, the Potency was 3650 nM (active).
On to `O=C(Nc1ccccc1Cl)c1ccc([N+](=O)[O-])o1`, for which the Potency was 1300 nM (active).
Take `Cc1ccc(OCC(=O)c2cc(C)n(Cc3cccs3)c2C)c([N+](=O)[O-])n1`: the Potency was 818 nM (active).
For `O=[N+]([O-])C(/C=C(\Cl)[N+](=O)[O-])=C(N1CCCCC1)N1CCCCC1`, the Potency is 516 nM (active).
Consider `Cn1nc(N)c2c(-c3ccc(Cl)cc3)c(C#N)c(N)nc21`, for which the Potency was 2900 nM (active).
As to `CCc1ccc(C(=O)/C=C/c2ccc([N+](=O)[O-])o2)cc1`, the Potency was 1300 nM (active).
On to `O=C(Nc1nnc(SCC(=O)N2CCOCC2)s1)c1ccccc1Cl`, for which the Potency was 5790 nM (active).
The value for `O=[N+]([O-])c1nn(-c2ccccc2)[n+]([O-])c1N1CCN(c2ccccc2F)CC1` was 1160 nM (active).
With `COC(=O)[C@@]1(Cc2ccc(OC)cc2)[C@H]2c3cc(C(=O)N4CCCC4)n(CCn4cc([N+](=O)[O-])nc4C)c3C[C@H]2CN1C(=O)c1ccccc1`, the Potency is 206 nM (active).
Consider `COc1cccc(CNCc2cccc(Br)c2)c1OC`, for which the Potency result was “inactive”.
Take `Oc1cccc(-c2nnc(-c3cccc(O)c3)nn2)c1`: the Potency was 1160 nM (active).
To `COc1ccc2c(c1)C1OCCC1C(c1ccco1)N2` (stereo unspecified) belongs 2310 nM (active); to `O=C(CSc1ccsc1[N+](=O)[O-])N1CCN(c2ccccn2)CC1`, 579 nM (active).
In the case of `COC(=O)c1ccc(Cn2cc(C(F)(F)F)cc([N+](=O)[O-])c2=O)cc1`, the Potency is 4100 nM (active).
To `O=c1cc(-c2ccccc2)[nH]c2cc(Cl)ccc12` belongs “inactive”; to `O=C(COC(=O)c1ccccc1)Nc1ncc([N+](=O)[O-])s1`, 3650 nM (active).
The value for `O=C(N/N=C/c1ccc([N+](=O)[O-])o1)c1sc2ccccc2c1Cl` was 1300 nM (active); that for `CN(C)C(=O)C[n+]1ccc(C(N)=O)cc1` was “inactive”.
Turning to `O=C(NCC1CCN(Cc2ccccc2F)CC1)Nc1ccccc1F`, the Potency result was “inactive”.
The value for `O=C(c1ccc([N+](=O)[O-])o1)N1CCOCC1` was 1830 nM (active).
The value for `CN(C(=O)CSc1nc2ccccc2c(=O)n1-c1ccc(F)cc1)C1CCS(=O)(=O)C1` (stereo unspecified) was “inactive”; that for `O=C(c1ccc([N+](=O)[O-])o1)N1CCc2ccccc2C1` was 2900 nM (active).
Take `O=c1[nH][nH]c(-c2ccccc2)c1C=Nc1ccc(OC(F)(F)F)cc1`: the Potency result is “inactive”.
The value for `O=[N+]([O-])c1[nH]cnc1/C=C/c1ccccc1` was 1830 nM (active); that for `COc1ccc(S(=O)(=O)Nc2c(O)c3ccccc3oc2=O)cc1` was “inactive”.
On to `CCn1c(C)cc(C(=O)COC(=O)c2ccccc2[N+](=O)[O-])c1C`, for which the Potency is 20500 nM (active).
`CCOC(=O)/C=C/[C@H]1CCc2cccc(Cl)c2O1`: the Potency entry was “inactive”.
In the case of `CCOc1ccc2nc(NC(=O)c3c([N+](=O)[O-])cnn3CC)sc2c1`, the Potency is 1830 nM (active).
Regarding `Cc1ccc(NCC(=O)N/N=C\c2ccc([N+](=O)[O-])o2)cc1`, the Potency was 650 nM (active).
Take `O=C(NNC(=O)c1cc(-c2ccncc2)nc2ccccc12)c1ccccc1O`: the Potency entry was “inactive”.
Consider `COc1ccccc1NC(=O)COc1cccnc1[N+](=O)[O-]`, for which the Potency is 6500 nM (active).
Turning to `N#C/C(=C\c1ccc(O)c([N+](=O)[O-])c1)C(=O)NCc1ccccc1`, the Potency is 3260 nM (active).
As to `O=C(COc1cccnc1[N+](=O)[O-])Nc1cccc2ccccc12`, the Potency was 4600 nM (active).
Turning to `CCC12CN3CC(CC)(CN(C1)C3c1ccc([N+](=O)[O-])o1)C2=O` (stereo unspecified), the Potency was 4100 nM (active).
Take `CC(=O)NC(Cc1cccc(F)c1)C(=O)NC1CCN(c2ncccc2[N+](=O)[O-])CC1` (stereo unspecified): the Potency is 2310 nM (active).
For the compound `O=C(Nc1cccc(NC(=O)c2cccs2)c1)c1ccc([N+](=O)[O-])o1`, the Potency is 729 nM (active).
`O=C(CCN=C1NS(=O)(=O)c2ccccc21)OCC(=O)c1ccc(F)c(F)c1`: the Potency result is “inactive”.
Turning to `O=C(NCc1nnnn1-c1ccc(F)cc1)c1ccc([N+](=O)[O-])o1`, the Potency was 1450 nM (active).
`Cc1ccc(N/C(C(Cl)=C(Cl)Cl)=C(/Cl)[N+](=O)[O-])c(C)c1`: the Potency was 818 nM (active).
Regarding `COC1C(OC(=O)/C=C/C=C/C=C/C=C/C(=O)O)CCC2(CO2)C1C1(C)OC1CC=C(C)C` (stereo unspecified) (tested in a mixture with another compound), the Potency is 1.5 nM (active).
With `CCc1cccc(NC(=O)CCCSc2nc3ccccc3[nH]2)c1`, the Potency result was “inactive”.
Consider `CC(C)CNC(=S)NC(=O)c1csc([N+](=O)[O-])c1`, for which the Potency is 1300 nM (active).
The value for `CC(=O)c1c(C)oc2c1C(=O)c1ccccc1C2=O` was 4600 nM (active).
As for `O=C(NCC1CCCO1)c1ccc([N+](=O)[O-])o1` (stereo unspecified), the Potency was 1160 nM (active).
The value for `O=C1NCCN1c1ncc([N+](=O)[O-])s1` was 103 nM (active); that for `Cc1nc2cc(NC(=O)c3ccc([N+](=O)[O-])s3)ccc2s1` was 650 nM (active); that for `O=C1CC(SC(=Nc2ccccc2)Nc2ccccc2)C(=O)N1c1cccc2ccccc12` (stereo unspecified) was “inactive”.
On to `Cc1nnc(N/N=C/c2cccs2)[nH]c1=O`, for which the Potency result is “inactive”.
Consider `Cc1cc(NC(=O)c2ccc([N+](=O)[O-])o2)ccc1NC(=O)c1ccco1`, for which the Potency is 918 nM (active).
As for `O=C(NCC1CCN(Cc2ccc(F)cc2)CC1)Nc1cc(F)ccc1F`, the Potency entry was “inactive”.
To `Cc1c(Nc2nc3ccccc3n3cnnc23)cccc1[N+](=O)[O-]` belongs 9180 nM (active).
On to `Cc1cc2nc(-c3ccc[nH]c3=O)[nH]c2cc1C`, for which the Potency is 729 nM (active).
Consider `CCc1ccc2nc3sc(C(=O)O)cc3cc2c1`, for which the Potency was 10300 nM (active).
As for `CC1S/C(=C(\C#N)C(N)=O)N(c2ccc(F)cc2)C1=O` (stereo unspecified), the Potency result is “inactive”.
For the compound `O=C1C2C3C=CC(C3)C2C(=O)N1Nc1ccc([N+](=O)[O-])cc1[N+](=O)[O-]` (stereo unspecified), the Potency is 4100 nM (active).
Take `COc1ccc(NS(=O)(=O)c2ccc(S(=O)(=O)N(C)C)cc2)cc1S(N)(=O)=O`: the Potency entry was “inactive”.
`O=C(N/N=C/c1ccc([N+](=O)[O-])s1)C(O)c1ccccc1` (stereo unspecified): the Potency was 2900 nM (active).
In the case of `O=C(Nc1ncc([N+](=O)[O-])s1)C1COc2ccccc2O1` (stereo unspecified), the Potency was 290 nM (active).

Source of the values: PubChem BioAssay AID588397 (National Center for Advancing Translational Sciences (NCATS), 2011).
